Bioassay records deposited in PubChem by Johns Hopkins Ion Channel Center.
An excerpt weighted towards active compounds, which were near 1.6% of everything screened.
KCNQ2 enhance: potentiators of rat KCNQ2 potassium channel. AID 2239. B-score at 10 µM. CHO-K1 KCNQ2, FluxOR thallium flux fluorescence; stronger effect = higher value. 310,000 compounds, 0.54% hits;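 active = fluorescence ratio B-score at least 3 SD of library B-scores, with initial fluorescence B-score within 3 of them, cut at about 5.3 in these data; same plate scores as AID 2156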;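 note: B-score of peak minus minimum over baseline fluorescence ratio after K+ and Tl+ stimulus; positive B-score means potentiation of KCNQ2 with more thallium influx and brighter signal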
Target sequence (O88943 whole entry, looked up): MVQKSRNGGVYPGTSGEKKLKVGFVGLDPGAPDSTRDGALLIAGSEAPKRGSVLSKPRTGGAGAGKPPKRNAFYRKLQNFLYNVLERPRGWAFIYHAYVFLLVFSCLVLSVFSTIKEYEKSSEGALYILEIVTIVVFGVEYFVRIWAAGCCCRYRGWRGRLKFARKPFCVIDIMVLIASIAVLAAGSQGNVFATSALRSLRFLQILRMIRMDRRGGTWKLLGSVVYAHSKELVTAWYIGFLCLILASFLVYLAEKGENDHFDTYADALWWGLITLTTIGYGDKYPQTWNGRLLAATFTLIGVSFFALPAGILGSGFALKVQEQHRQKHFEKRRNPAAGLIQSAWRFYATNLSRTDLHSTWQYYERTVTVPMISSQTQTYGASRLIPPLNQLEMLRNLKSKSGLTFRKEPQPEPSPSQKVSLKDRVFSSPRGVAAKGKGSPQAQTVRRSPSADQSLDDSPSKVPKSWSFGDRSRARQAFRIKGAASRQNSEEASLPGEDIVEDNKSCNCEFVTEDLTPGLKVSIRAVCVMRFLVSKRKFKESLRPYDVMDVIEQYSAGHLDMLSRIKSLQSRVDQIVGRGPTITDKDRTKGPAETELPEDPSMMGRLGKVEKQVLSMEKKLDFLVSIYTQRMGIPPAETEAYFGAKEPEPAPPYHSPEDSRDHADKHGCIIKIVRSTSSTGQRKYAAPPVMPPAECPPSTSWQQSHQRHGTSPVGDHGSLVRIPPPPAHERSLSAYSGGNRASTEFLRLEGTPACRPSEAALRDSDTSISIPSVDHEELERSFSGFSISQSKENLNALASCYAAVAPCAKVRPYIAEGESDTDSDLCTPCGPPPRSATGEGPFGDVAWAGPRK
KCNQ2 block: KCNQ2 (rat) channel inhibition. O88943. CHO-K1 KCNQ2, FluxOR thallium flux, 20 min; stronger effect = lower value. B-score at 10 µM. 310,000 compounds, 1.1% hits. AID 2156;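 active = fluorescence ratio B-score at most minus 3 library SDs, with starting brightness B-score within 2 library SDs, cut at about -5.5 in these data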
Active calls of the source: *.

`Oc1ccccc1CN(Cc1ccco1)CC(O)COCc1ccc(Cl)cc1` (centres undefined) gave KCNQ2 enhance -6.1 and KCNQ2 block -6.1*.
Screening CCC1CCCCN1CCCNC(=O)Cn1ncc2c(C)n(Cc3ccccc3Cl)c(C)c2c1=O (centres undefined) returned KCNQ2 block inactive.
For CN(C(=O)CSc1nc(N)cc(N)n1)C1CCS(=O)(=O)C1 (centres undefined) the results were KCNQ2 enhance 0.33 and KCNQ2 block inactive.
For C=C1SC(Nc2c(C)cccc2C)=NC12CCCCC2 the results were KCNQ2 block inactive.
CCOc1ccc(S(=O)(=O)N2CCCCC2)cc1NC(=O)CSCc1c(C)noc1C was read as KCNQ2 block inactive.
`O=C(OCC(=O)c1cccc2ccccc12)c1ccc(CO)cc1` gave KCNQ2 block inactive.
For CCSc1nc(=S)cc(C)[nH]1 the results were KCNQ2 enhance 13* and KCNQ2 block inactive.
`O=C(NCCN1CCCC1)c1ccc2c(=O)n(CCc3ccccc3)c(=O)[nH]c2c1` gave KCNQ2 enhance -6 and KCNQ2 block -6*.
CC1CN(C(=O)CCC(=O)NCc2ccccc2Cl)c2ccccc2S1 (centres undefined) was read as KCNQ2 enhance -7.4 and KCNQ2 block -7.4*.
`Cc1nc(C)c(-c2ccc(SCc3ccccc3C)nn2)s1` gave KCNQ2 block inactive.
Screening CCOc1ccccc1C(=O)N1CCN=C1SCc1cccnc1 returned KCNQ2 enhance 0.67 and KCNQ2 block inactive.
Screening C=C(C)CNC(=S)N1CCN(C(c2ccccc2)c2ccccc2)CC1 returned KCNQ2 block inactive.
COc1ccc(C(=O)Nc2ccccc2C(=O)N/N=C/c2cccc3ccccc23)cc1 was read as KCNQ2 enhance -5.8 and KCNQ2 block -5.8*.
Screening O=C(NCCc1cn2ccsc2n1)C1CCCCC1 returned KCNQ2 enhance 0.14 and KCNQ2 block inactive.
Screening CN(C)CCCNC(=O)C(=O)Nc1cc2c3c(c1)CCC(=O)N3CCC2 returned KCNQ2 enhance 1.1 and KCNQ2 block inactive.
Cc1ccc(C)c(C(C)NC(=S)NC2CCCCC2)c1 (centres undefined) was read as KCNQ2 enhance 0.26 and KCNQ2 block inactive.
For O=C(OCc1nnc(-c2ccccc2)o1)c1cn(-c2ccccc2)nc1-c1ccccc1 the results were KCNQ2 enhance -6.2 and KCNQ2 block -6.2*.
For CC(C)(C)c1nc2ccccc2c2nnc(SCC(=O)NCc3ccco3)n12 the results were KCNQ2 enhance -6.5 and KCNQ2 block -6.5*.
CC(OC(=O)c1ccccc1NS(=O)(=O)c1cccc(C(F)(F)F)c1)C(=O)N(C)Cc1ccccc1 (centres undefined) was read as KCNQ2 enhance -6.5 and KCNQ2 block -6.5*.
O=C(NCCCN1CCCC1=O)c1cc(-c2ccc3c(c2)OCO3)nc2ccccc12 was read as KCNQ2 block inactive.
CC1(C)Cc2ccccc2-c2nc(-c3ccccc3)oc(=O)c21 was read as KCNQ2 enhance -7.9 and KCNQ2 block -7.9*.
For CC[C@H](NC(=O)c1c(C)c(-c2ccccc2)nc2ccccc12)c1ccccc1 the results were KCNQ2 enhance -11 and KCNQ2 block -11*.
CCC(Cc1ccccc1)NC(=O)C1CCN(c2nn3c(=O)cc(C)nc3s2)CC1 (centres undefined) was read as KCNQ2 enhance 1.5 and KCNQ2 block inactive.
For O=C(Cn1nnc(-c2ccccc2F)n1)N1CCCCC1 the results were KCNQ2 enhance 0.13 and KCNQ2 block inactive.
Screening O=C(NCCc1ccc(Cl)cc1)c1cc(-c2ccccn2)nc2ccccc12 returned KCNQ2 enhance -6.5 and KCNQ2 block -6.5*.
For Cc1cc(C)cc(NC(=O)C(OC(=O)C2=COCCO2)c2ccccc2)c1 (centres undefined) the results were KCNQ2 enhance -6.6 and KCNQ2 block -6.6*.
For CCC(=O)NCC(c1cccs1)N1CCOCC1 (centres undefined) the results were KCNQ2 enhance 0.5 and KCNQ2 block inactive.
CN(C)CCCC1Sc2ccccc2Sc2ccccc21 (centres undefined) was read as KCNQ2 enhance 0.67 and KCNQ2 block inactive.
COc1ccccc1N1CCN(C(=O)c2c(C)cc(=O)oc2C)CC1 was read as KCNQ2 enhance 0.41 and KCNQ2 block inactive.
`CNS(=O)(=O)c1ccc2ccccc2c1` gave KCNQ2 block inactive.
`COc1ccccc1N1CCN(C(=O)C(C)N(c2ccc(C)cc2)S(C)(=O)=O)CC1` (centres undefined) gave KCNQ2 block inactive.
COc1ccccc1-c1nc(C(=O)NCC2CCCO2)cc2c1[nH]c1ccccc12 (centres undefined) was read as KCNQ2 block inactive.
`CC/C(=N\Nc1ccccc1[N+](=O)[O-])c1ccc(O)cc1` gave KCNQ2 block inactive.
`Cc1cc(C)n(-c2nc3ccccc3nc2N2CCC(C)CC2)n1` gave KCNQ2 enhance -6.8 and KCNQ2 block -6.8*.
Screening CCOC(=O)c1cnc2ccc(C)cc2c1Sc1ccc(F)cc1 returned KCNQ2 enhance -5.5 and KCNQ2 block -5.5*.
CCN(CC(=O)NCc1ccc(Cl)cc1)Cc1cc(=O)n2ccsc2n1 was read as KCNQ2 enhance 0.94 and KCNQ2 block inactive.
For O=C(C1CCCN(C2CC(=O)N(c3ccc(Cl)cc3)C2=O)C1)N1CCCC1 (centres undefined) the results were KCNQ2 enhance 0.05 and KCNQ2 block inactive.
Cc1ccc(NC(=O)CCNS(=O)(=O)c2cccc3nsnc23)cc1F was read as KCNQ2 enhance 0.7 and KCNQ2 block inactive.
Screening OC(COCc1ccccc1)CN1CCc2ccccc2C1 (centres undefined) returned KCNQ2 enhance 0.04 and KCNQ2 block inactive.
`Cn1c(C(=O)N2CCC(C(N)=O)CC2)cc2cc(Cl)ccc21` gave KCNQ2 block inactive.
CN1CCN(c2ccc(Cl)cc2NC(=O)/C=C/c2ccc(F)cc2)CC1 was read as KCNQ2 enhance -5.6 and KCNQ2 block -5.6*.
Screening Cc1cccc(NC(=O)C(Cc2ccccc2)n2cccc2)c1 (centres undefined) returned KCNQ2 enhance -5.7 and KCNQ2 block -5.7*.
For O=C(CN(C1CCCCC1)C1CCCCC1)N1CCc2ccccc2C1 the results were KCNQ2 enhance -8 and KCNQ2 block -8*.
CCOc1ccc(N2C(=O)C3=C(C(c4ccc(Cl)cc4)=NCCN3)C2c2cccnc2)cc1 (centres undefined) was read as KCNQ2 block inactive.
CCN(CC)S(=O)(=O)c1ccc(N2CCOCC2)c(NC(=O)c2ccccc2)c1 was read as KCNQ2 block inactive.
For CCOC(=O)C1=C(C)N=c2s/c(=C\c3ccc(OCC(=O)O)cc3)c(=O)n2C1c1ccccc1OC (centres undefined) the results were KCNQ2 enhance 1.1 and KCNQ2 block inactive.
Cc1c(NC(=O)CSCc2ccc(Br)cc2)c(=O)n(-c2ccccc2)n1C was read as KCNQ2 block inactive.
`CCc1nc(SCC(=O)Nc2cc(C)on2)c2c(=O)n(C)c(=O)n(C)c2n1` gave KCNQ2 enhance 0.93 and KCNQ2 block inactive.
Screening CCOc1ccccc1CNn1cnnc1 returned KCNQ2 enhance 1.5 and KCNQ2 block inactive.
For CC(CNC(=O)c1ccc(C#N)cc1)NC(=O)c1ccc(C#N)cc1 (centres undefined) the results were KCNQ2 block inactive.
Screening Cc1ccc2c(c1)N(C(=O)CCC(=O)NCCCN1CCC(Cc3ccccc3)CC1)CCO2 returned KCNQ2 block inactive.
